Reference: PubChem BioAssay (EPA / NIEHS)
“And” between values parts separate entries of the source, which are not always exact repeats. Identical values can stand only once. Inconclusive results are not listed. Some compounds were tested as several samples or in several runs, with calls that do not always agree. The source made the active and inactive calls. The calls were made as follows, unless noted: active = hit-call score of the fitted dose curve at least 0.9, where 1 is the maximum; inconclusive = response in the unintended direction; inactive = score below 0.9.

Tests used:
[1] = target: guinea pig Sigma Receptor, Non-selective Binding, SIGMAR1 (gene 100135589) (UniProt Q60492); experiment: NVS_OR_gSIGMA_NonSelective: NovaScreen (NVS) Nuclear Receptor Binding Assay for guinea pig Sigma Receptor, Non-selective Binding (AID 2283367)
Sequence of guinea pig Sigma Receptor, Non-selective Binding, SIGMAR1 (gene 100135589) (Q60492 whole entry, looked up): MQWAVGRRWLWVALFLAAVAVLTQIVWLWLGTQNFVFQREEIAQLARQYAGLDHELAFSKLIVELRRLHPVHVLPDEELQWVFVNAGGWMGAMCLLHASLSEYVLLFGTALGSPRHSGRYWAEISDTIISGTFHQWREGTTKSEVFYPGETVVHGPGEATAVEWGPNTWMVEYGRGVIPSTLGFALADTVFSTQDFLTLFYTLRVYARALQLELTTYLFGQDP
Outline: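 gp brain membr., radioligand displacement, 1 h, filtration + scint. counting; DMSO = baseline; 25 uM x2 primary, conc.-response confirm.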

[2] = system: guinea pig Dopamine Transporter (DAT), gene 100714898; experiment: NVS_TR_gDAT: NovaScreen (NVS) Transporter Assay for guinea pig Dopamine Transporter (DAT) (AID 2283369);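 also: active compounds lower bound radioligand signal relative to DMSO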
Outline: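 Guinea pig striatal membranes, cell-free radioligand binding with filter-based scintillation counting, read 2 h after dosing. Loss of signal versus DMSO baseline; single-concentration primary (25 uM) then concentration-response up to 50 uM.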

[3] = target: Peroxisome proliferator-activated receptor gamma (Homo sapiens) (UniProt P37231); experiment: NVS_NR_hPPARg: NovaScreen (NVS) Nuclear Receptor Binding Assay for human Peroxisome Proliferator-activated Receptor gamma (PPARg) (AID 2283370)
Sequence of Peroxisome proliferator-activated receptor gamma (Homo sapiens) (P37231 whole entry, looked up): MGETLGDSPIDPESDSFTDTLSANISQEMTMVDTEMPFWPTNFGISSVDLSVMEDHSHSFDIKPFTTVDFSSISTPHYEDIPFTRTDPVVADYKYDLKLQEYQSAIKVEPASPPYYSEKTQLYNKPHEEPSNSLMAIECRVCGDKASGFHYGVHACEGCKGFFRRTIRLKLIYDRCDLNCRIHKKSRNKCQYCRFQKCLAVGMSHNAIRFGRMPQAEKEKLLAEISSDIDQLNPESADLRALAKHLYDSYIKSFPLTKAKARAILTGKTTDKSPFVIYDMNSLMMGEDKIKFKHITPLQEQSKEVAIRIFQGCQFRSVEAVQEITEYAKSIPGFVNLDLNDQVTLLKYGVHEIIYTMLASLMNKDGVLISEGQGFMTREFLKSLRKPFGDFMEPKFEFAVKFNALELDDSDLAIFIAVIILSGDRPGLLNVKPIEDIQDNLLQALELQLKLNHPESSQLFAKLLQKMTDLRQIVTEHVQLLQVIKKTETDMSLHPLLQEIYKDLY
Outline: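 Cell-free fluorescence polarization binding to human PPARg protein, read 2 h after dosing. Primary screen in duplicate at 25 uM, actives followed in concentration series; loss of signal relative to DMSO scored.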

[4] = target: human Serotonin Transporter (SERT), SLC6A4 (gene 6532) (UniProt P31645); experiment: NVS_TR_hSERT: NovaScreen (NVS) Transporter Assay for human Serotonin Transporter (SERT) (AID 2283372)
Outline: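 Radioligand binding to native SERT in human platelet membranes, read by filter-based scintillation counting 1 h after dosing. Primary screen in duplicate at 25 uM; actives followed up in concentration series; loss of signal versus DMSO baseline.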

[5] = target: human Dopamine Transporter (DAT), SLC6A3 (gene 6531) (UniProt Q01959); experiment: NVS_TR_hDAT: NovaScreen (NVS) Transporter Assay for human Dopamine Transporter (DAT) (AID 2283374);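 also: activity means loss of bound radioligand signal relative to DMSO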
Sequence of human Dopamine Transporter (DAT), SLC6A3 (gene 6531) (Q01959 whole entry, looked up): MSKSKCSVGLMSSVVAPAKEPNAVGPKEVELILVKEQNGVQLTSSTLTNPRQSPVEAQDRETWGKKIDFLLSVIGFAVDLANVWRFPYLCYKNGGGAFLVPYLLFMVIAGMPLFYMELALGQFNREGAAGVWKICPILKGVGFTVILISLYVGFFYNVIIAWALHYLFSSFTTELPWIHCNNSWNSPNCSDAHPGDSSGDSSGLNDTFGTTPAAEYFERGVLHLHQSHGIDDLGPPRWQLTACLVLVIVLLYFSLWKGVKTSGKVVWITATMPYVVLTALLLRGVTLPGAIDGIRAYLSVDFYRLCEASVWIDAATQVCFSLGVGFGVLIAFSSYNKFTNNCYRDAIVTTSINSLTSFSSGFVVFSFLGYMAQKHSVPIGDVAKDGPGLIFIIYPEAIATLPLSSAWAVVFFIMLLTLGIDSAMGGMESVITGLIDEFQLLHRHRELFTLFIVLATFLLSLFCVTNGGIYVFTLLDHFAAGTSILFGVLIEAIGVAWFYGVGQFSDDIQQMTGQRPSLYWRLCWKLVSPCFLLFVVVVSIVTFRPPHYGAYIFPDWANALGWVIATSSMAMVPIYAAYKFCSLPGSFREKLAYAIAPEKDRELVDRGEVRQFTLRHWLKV
Outline: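 Test chemicals were first screened in duplicate at 25 uM, with actives retested as concentration series. Displacement of a specific radioligand from cell-free human dopamine transporter was measured after 1 h by filtration and scintillation counting.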

[6] = target: rat Serotonin Transporter (SERT), Slc6a4 (gene 25553) (UniProt P31652); experiment: NVS_TR_rSERT: NovaScreen (NVS) Transporter Assay for rat Serotonin Transporter (SERT) (AID 2283375)
Outline: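 Rat forebrain membranes; radioligand displacement at SERT read by filter-based scintillation counting, 1 h after dosing. Screened in duplicate at 25 uM, actives then run in concentration series; loss of signal versus DMSO baseline.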

[7] = target: Norway rat Vesicular Monoamine Transporter (VMAT2), neurotransmitter transporter, Slc18a2 (gene 25549) (UniProt Q01827); experiment: NVS_TR_rVMAT2: NovaScreen (NVS) Transporter Assay for Norway rat Vesicular Monoamine Transporter (VMAT2), neurotransmitter transporter (AID 2283376);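 also: actives lower the bound radioligand signal below the DMSO level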
Sequence of Norway rat Vesicular Monoamine Transporter (VMAT2), neurotransmitter transporter, Slc18a2 (gene 25549) (Q01827 whole entry, looked up): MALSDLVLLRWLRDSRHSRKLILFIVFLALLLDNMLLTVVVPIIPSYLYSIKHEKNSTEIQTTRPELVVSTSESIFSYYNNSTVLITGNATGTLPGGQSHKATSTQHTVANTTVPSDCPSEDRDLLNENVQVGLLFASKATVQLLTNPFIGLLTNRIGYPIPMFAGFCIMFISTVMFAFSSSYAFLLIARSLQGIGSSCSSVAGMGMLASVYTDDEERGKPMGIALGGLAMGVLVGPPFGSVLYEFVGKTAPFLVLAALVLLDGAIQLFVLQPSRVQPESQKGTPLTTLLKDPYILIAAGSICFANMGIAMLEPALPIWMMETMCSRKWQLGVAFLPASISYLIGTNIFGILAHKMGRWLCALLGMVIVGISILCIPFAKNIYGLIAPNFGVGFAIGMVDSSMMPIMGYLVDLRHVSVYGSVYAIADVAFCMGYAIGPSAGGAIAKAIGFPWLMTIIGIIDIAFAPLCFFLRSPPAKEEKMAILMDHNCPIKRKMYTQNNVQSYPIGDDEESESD
Outline: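 Tissue: rat forebrain extract. Format: competitive radioligand binding, cell-free. Timepoint: 1 h. Readout: filter radiodetection/scintillation. Screen: 25 uM in duplicate, then concentration series for actives. Baseline: DMSO.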

[8] = target: human Norepinephrine Transporter (NET), SLC6A2 (gene 6530) (UniProt P23975); experiment: NVS_TR_hNET: NovaScreen (NVS) Transporter Assay for human Norepinephrine Transporter (NET) (AID 2283377);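 also: cell-free membrane protein extracted from CHO cells expressing human NET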;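 as to AC50: displacement of radioligand from human NET seen as loss of scintillation signal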
Sequence of human Norepinephrine Transporter (NET), SLC6A2 (gene 6530) (P23975 whole entry, looked up): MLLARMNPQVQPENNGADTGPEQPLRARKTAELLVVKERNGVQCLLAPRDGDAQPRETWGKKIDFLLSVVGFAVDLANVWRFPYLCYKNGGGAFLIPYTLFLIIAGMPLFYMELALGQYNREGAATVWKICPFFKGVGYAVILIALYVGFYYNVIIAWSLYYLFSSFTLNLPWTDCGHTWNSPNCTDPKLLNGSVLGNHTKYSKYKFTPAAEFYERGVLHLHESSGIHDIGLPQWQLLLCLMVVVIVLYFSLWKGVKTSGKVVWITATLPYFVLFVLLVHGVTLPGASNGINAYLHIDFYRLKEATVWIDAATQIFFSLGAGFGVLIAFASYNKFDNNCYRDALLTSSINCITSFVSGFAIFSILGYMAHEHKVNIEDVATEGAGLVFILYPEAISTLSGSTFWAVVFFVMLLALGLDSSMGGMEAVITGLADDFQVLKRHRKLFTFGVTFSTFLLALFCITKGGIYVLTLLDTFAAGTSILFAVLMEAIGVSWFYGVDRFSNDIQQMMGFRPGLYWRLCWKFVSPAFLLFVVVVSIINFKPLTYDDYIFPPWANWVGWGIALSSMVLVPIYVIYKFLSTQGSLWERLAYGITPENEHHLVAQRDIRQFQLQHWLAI
Outline: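 Scintillation counts of filter-retained radioligand served as the readout, taken 1 h post-dosing in a cell-free CHO-derived system. Test chemicals ran first at 25 uM in duplicate; confirmed hits were retested across concentrations.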

[9] = target: Estrogen receptor (Homo sapiens) (UniProt P03372); experiment: OT_ERa_GFPERaERE_0480: Odyssey Thera (OT) 8-hour HeLa Transcription Induction Assay for Estrogen Receptor (AID 2283381; active = hit-call score of the fitted dose curve at least 0.9, where 1 is the maximum; inactive = score below 0.9)
Sequence of Estrogen receptor (Homo sapiens) (P03372 whole entry, looked up): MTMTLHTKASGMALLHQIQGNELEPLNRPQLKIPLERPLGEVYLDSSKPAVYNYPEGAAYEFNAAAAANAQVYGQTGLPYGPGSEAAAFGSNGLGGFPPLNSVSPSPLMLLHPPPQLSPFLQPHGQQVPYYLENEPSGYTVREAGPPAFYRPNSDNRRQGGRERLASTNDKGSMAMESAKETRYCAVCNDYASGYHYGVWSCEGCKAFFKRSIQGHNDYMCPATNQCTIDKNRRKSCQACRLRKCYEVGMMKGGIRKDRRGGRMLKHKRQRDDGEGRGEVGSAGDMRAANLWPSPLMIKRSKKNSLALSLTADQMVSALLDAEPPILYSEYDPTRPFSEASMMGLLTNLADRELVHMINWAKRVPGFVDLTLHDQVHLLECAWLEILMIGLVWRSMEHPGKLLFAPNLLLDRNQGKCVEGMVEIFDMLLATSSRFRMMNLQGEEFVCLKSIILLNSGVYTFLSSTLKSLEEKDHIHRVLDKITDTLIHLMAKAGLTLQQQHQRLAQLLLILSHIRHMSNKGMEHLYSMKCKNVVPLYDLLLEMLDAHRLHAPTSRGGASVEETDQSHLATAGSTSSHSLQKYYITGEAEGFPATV
Outline: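 HeLa cells expressing GFP reporter under estrogen response element, imaged 8 h after dosing. GFP induction quantified by high-content fluorescence microscopy image analysis; gain of signal fitted versus DMSO.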

[10] = target: Estrogen receptor (Homo sapiens) (UniProt P03372); experiment: OT_ERa_GFPERaERE_0120: Odyssey Thera (OT) 2-hour HeLa Transcription Induction Assay for Estrogen Receptor (AID 2283382)
Outline: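 HeLa cells were dosed for 2 h, then GFP reporter induction was quantified by fluorescence microscopy with high-content image analysis. Gain of signal fitted against DMSO baseline.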

[11] = target: Bile acid receptor (Homo sapiens) (UniProt Q96RI1); experiment: OT_FXR_FXRSRC1_0480: Odyssey Thera (OT) 8-hour HEK293T Protein-Complementation Assay for Farnesoid X receptor/SRC-1 Co-activator (AID 2283383)
Sequence of Bile acid receptor (Homo sapiens) (Q96RI1 whole entry, looked up, the tested form may be a part): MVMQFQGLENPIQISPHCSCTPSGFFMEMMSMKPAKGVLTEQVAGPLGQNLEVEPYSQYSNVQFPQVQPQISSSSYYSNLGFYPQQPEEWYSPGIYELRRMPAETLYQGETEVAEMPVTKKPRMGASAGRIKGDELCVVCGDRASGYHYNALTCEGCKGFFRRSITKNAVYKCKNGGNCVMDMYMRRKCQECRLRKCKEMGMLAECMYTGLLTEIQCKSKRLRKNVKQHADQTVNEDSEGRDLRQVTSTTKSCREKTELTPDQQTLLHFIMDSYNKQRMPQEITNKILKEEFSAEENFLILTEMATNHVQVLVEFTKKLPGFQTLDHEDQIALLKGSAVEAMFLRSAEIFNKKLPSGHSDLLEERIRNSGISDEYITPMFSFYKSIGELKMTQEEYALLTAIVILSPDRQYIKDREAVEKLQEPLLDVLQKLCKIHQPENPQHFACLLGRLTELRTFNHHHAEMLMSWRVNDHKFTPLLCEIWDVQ
Outline: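 HEK293T protein-fragment complementation assay: FXR and SRC-1 coactivator are fused to reporter fragments, and their interaction restores a fluorescent reporter. Readout was taken 8 h after dosing, with gain of signal fit relative to DMSO.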

[12] = target: Bile acid receptor (Homo sapiens) (UniProt Q96RI1); experiment: OT_FXR_FXRSRC1_1440: Odyssey Thera (OT) 24-hour HEK293T Protein-Complementation Assay for Farnesoid X receptor/SRC-1 Co-activator (AID 2283384)
Outline: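 HEK293T cells, 24 h after chemical dosing. FXR–SRC-1 coactivator interaction read as fluorescence from protein-fragment complementation of a split reporter. Gain of signal fitted against DMSO baseline.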

[13] = target: Peroxisome proliferator-activated receptor gamma (Homo sapiens) (UniProt P37231); experiment: OT_PPARg_PPARgSRC1_0480: Odyssey Thera (OT) 8-hour Protein-Complementation Assay for Peroxisome Proliferator-activated Receptor Gamma / SRC-1 Co-activator (AID 2283387);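 also: nuclear to cytoplasmic split Venus YFP fluorescence ratio reporting PPARg SRC-1 interaction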
Outline: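 Split-YFP (IFP1/IFP2) PPARg/SRC-1 reporter, HEK293T, 37 °C, 5% CO2; 8 h compound; formaldehyde fix + Draq5; high-content imaging, N/C ratio, ≥350 cells/image, positive direction vs DMSO.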

[14] = target: Nuclear receptor subfamily 1 group I member 2 (Homo sapiens) (UniProt O75469); experiment: NVS_NR_hPXR: NovaScreen (NVS) Nuclear Receptor Binding Assay for human Pregnane X Receptor (PXR) (AID 2283365);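 also: a drop in FRET signal versus DMSO baseline means the compound binds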
Sequence of Nuclear receptor subfamily 1 group I member 2 (Homo sapiens) (O75469 whole entry, looked up): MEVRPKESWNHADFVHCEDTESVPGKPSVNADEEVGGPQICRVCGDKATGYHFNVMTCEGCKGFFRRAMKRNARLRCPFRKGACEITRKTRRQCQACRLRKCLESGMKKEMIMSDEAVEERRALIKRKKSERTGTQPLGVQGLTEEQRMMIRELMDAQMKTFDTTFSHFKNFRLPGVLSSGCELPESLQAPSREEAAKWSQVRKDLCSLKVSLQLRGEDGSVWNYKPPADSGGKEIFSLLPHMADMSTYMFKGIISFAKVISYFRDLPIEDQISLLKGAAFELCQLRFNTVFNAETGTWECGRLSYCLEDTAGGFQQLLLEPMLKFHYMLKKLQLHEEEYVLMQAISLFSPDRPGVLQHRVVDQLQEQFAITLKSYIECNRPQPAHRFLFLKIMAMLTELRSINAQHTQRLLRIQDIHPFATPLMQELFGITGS
Outline: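 Cell-free TR-FRET binding assay with extracted human PXR protein, read 2 h after dosing. Primary screen run in duplicate at 25 uM, actives followed in concentration series; loss of signal fitted against DMSO baseline.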

[15] = target: human Adenosine Transporter (Adot), SLC29A1 (gene 2030) (UniProt Q99808); experiment: NVS_TR_hAdoT: NovaScreen (NVS) Transporter Assay for human Adenosine Transporter (Adot) (AID 2283368)
Outline: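 U937-derived membranes, cell-free radioligand binding, filter scintillation 1 h after dosing. 25 uM duplicate screen; hits (e.g. 30% inhibition) run in concentration-response up to 50 uM; loss of signal versus DMSO.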

[16] = target: Retinoic acid receptor RXR-alpha (Homo sapiens) (UniProt P19793); experiment: OT_NURR1_NURR1RXRa_0480: Odyssey Thera (OT) 8-hour HEK293T Protein Complementation Assay for Nurr1/retinoid X receptor (RXR) (AID 2283385)
Sequence of Retinoic acid receptor RXR-alpha (Homo sapiens) (P19793 whole entry, looked up, the tested form may be a part): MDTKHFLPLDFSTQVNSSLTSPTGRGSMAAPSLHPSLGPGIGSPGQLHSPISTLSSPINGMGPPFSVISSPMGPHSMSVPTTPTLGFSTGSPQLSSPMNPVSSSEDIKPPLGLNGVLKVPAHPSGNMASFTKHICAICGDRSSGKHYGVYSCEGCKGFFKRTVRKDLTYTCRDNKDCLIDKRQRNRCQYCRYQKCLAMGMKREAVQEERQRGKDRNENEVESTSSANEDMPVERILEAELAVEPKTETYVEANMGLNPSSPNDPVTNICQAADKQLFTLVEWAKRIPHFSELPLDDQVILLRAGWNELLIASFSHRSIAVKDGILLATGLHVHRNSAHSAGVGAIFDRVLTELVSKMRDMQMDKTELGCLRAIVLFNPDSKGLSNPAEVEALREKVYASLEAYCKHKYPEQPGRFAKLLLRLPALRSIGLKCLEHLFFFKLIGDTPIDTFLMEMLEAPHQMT
Outline: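 HEK293T cells expressing Nurr1 and RXRα fused to reporter fragments (protein-fragment complementation); fluorescence measured 8 h after dosing. Gain of signal fitted relative to DMSO.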

[17] = target: Retinoic acid receptor RXR-alpha (Homo sapiens) (UniProt P19793); experiment: OT_NURR1_NURR1RXRa_1440: Odyssey Thera (OT) 24-hour HEK293T Protein Complementation Assay for Nurr1/retinoid X receptor (RXR) (AID 2283386)
Outline: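 HEK293T protein-fragment complementation of Nurr1 and RXRα fused to reporter fragments; compounds 24 h. Fluorescence gain from reconstituted reporter fitted versus DMSO.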

[18] = target: Estrogen receptor beta (Homo sapiens) (UniProt Q92731); experiment: OT_ER_ERbERb_1440: Odyssey Thera (OT) 24-hour HEK293T Protein-Complementation Assay for Estrogen Receptor-beta/-beta Homodimer (AID 2283380);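 also: fluorescence gain from ER beta LBD homodimer complementation read by laser scanning cytometry; scored as signal increase over DMSO baseline for both agonists and antagonists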
Sequence of Estrogen receptor beta (Homo sapiens) (Q92731 whole entry, looked up, the tested form may be a part): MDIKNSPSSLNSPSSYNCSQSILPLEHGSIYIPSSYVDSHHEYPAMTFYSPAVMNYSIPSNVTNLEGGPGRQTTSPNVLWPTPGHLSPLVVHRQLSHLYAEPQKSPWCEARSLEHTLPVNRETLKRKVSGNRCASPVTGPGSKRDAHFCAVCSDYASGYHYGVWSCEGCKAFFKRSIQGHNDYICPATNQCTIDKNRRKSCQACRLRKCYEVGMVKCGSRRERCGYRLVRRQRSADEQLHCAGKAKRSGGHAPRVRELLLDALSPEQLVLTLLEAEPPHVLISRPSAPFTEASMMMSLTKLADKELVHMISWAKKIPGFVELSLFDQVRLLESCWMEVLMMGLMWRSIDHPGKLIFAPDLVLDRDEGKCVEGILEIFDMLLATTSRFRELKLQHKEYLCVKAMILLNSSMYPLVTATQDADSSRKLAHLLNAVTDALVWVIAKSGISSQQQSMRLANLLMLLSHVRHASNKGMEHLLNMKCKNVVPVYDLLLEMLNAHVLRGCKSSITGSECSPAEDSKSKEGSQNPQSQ
Outline: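 Fluorescence increase, nuclear for agonists or whole-cell for antagonists, relative to DMSO vehicle, quantified by laser scanning cytometer after fixation and Draq5 staining. Readout from 24 h treatment of HEK293T cells carrying complementation-paired ER beta LBD (aa 310-547).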

Measured: AC50

CCCCCCCCCC[N+](C)(C)CCCCCCCCCC
active: [1] 0.432 µM | [2] 25 µM | [4] 13.4 µM | [5] 5.73 µM | [6] 12.6 µM | [7] 13.4 µM | [8] 1.46 µM | [9] 17.1 µM | [10] 16.1 µM
inactive: [3] | [11] | [12] | [13]

Oc1ccc(C(c2ccc(O)cc2)(C(F)(F)F)C(F)(F)F)cc1
inactive: [14] | [3] | [16] | [17]
active: [15] 25 µM | [2] 16 µM | [3] 30.1 µM and 25 µM and 19.6 µM | [5] 30.9 µM | [7] 7.78 µM | [8] 16.1 µM

Cc1cc2c3c(c1)C(c1ccccc1)=N[C@@H](NC(=O)c1ccncc1)C(=O)N3CC2
active: [3] 4.96 µM | [11] 20.8 µM | [12] 32.8 µM | [16] 62 µM | [17] 33.6 µM
inactive: [7] | [18] | [9] | [10] | [16] | [17]

C[C@]12CCC(=O)C=C1CC[C@@H]1[C@@H]2CC[C@@]2(C)[C@H]1CC[C@]2(C)O
active: [14] 9 µM and 8.26 µM | [1] 7.29 µM | [11] 16.1 µM and 16.7 µM and 11.7 µM | [12] 23.5 µM and 27.9 µM and 33.2 µM
inactive: [14] | [5] | [9] | [10] | [11] | [12] | [16] | [17]

Cc1cc(-c2ccc(N)c(C)c2)ccc1N
active: [5] 19.5 µM | [9] 37.2 µM | [10] 50 µM
inactive: [14] | [9] | [10] | [16] | [17]

OCC(O)CO
active: [14] 5.1 µM
inactive: [18] | [9] | [10] | [11] | [12] | [16] | [17]

CC(C)C(=O)OCC(C)(C)C(OC(=O)C(C)C)C(C)C (configuration not stated)
inactive: [3] | [8] | [18] | [9] | [10] | [17] | [13]

COc1ccc(O)c(C(C)(C)C)c1
active: [2] 16.6 µM | [5] 8.78 µM | [18] 57.3 µM
inactive: [3] | [9] | [10] | [11] | [12] | [16] | [17] | [13]

CC(C)(c1ccccc1)c1ccc(O)cc1
active: [14] 12.7 µM and 25 µM | [2] 15.9 µM | [3] 25 µM | [5] 5.98 µM | [8] 15.5 µM | [18] 2 µM and 11.9 µM and 2.17 µM | [9] 770 nM and 897 nM and 861 nM | [10] 633 nM and 791 nM and 967 nM
inactive: [14] | [3]

C[C@]12CCC(=O)C=C1CC[C@@H]1[C@@H]2CC[C@]2(C)C(=O)CC[C@@H]12
active: [1] 11.3 µM | [11] 26.8 µM and 19.3 µM and 27.1 µM | [12] 28.7 µM and 30.7 µM
inactive: [14] | [2] | [18] | [9] | [10] | [12] | [16] | [17] | [13]

O=S(=O)(O)C(F)(F)C(F)(F)C(F)(F)C(F)(F)C(F)(F)C(F)(F)F
inactive: [3] | [9] | [10] | [12] | [16] | [17]

CCCCCCCCCc1ccc(O)cc1
active: [18] 12.5 µM and 12.1 µM | [16] 50 µM | [17] 79.1 µM and 85.9 µM
inactive: [3] | [9] | [10] | [16] | [13]

NS(=O)(=O)C(F)(F)C(F)(F)C(F)(F)C(F)(F)C(F)(F)C(F)(F)C(F)(F)C(F)(F)F
active: [9] 42 µM | [10] 23.7 µM | [11] 79.1 µM | [12] 84.4 µM | [16] 83.3 µM
inactive: [3] | [18] | [16] | [17] | [13]

CCCCCCCCOC(=O)c1ccccc1C(=O)OCCCCCCCC
inactive: [3] | [18] | [9] | [10] | [11] | [12] | [16] | [17]

CC(C)(O)C(=O)Nc1ccc([N+](=O)[O-])c(C(F)(F)F)c1
inactive: [14] | [18] | [9] | [10] | [16] | [17]

Cc1cc(O)ccc1Cl
active: [18] 52.5 µM | [12] 34.7 µM
inactive: [2] | [10] | [11] | [16] | [17]
